Measurements taken from the supplement of paper PMC10981050.
Where “and” joins values, the source holds several entries; their conditions need not be identical. Equal values may be shown once. Where a name gives a salt, the structure may show the parent alone.

How the values were obtained:
Test in all cases: cell viability relative to vehicle control; higher = less cytotoxic
Conditions in all cases: 10 µM
[1] = system: K562
Method in brief: (§1)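 After removal of identity-inconsistent compounds, the Selleck bioactive, kinase and epigenetic probe libraries were screened on CRISPR-edited mutant clones and isogenic wild-type clones of four leukaemia lines. Plates were 384-well, each well holding 2000 cells in 50 µL medium and receiving a single 10 µM acoustically dispensed dose. CellTiter-Glo luminescence was read 48 h later, after the supernatant was taken off. Genedata Screener was used to express viability as percent of the on-plate vehicle control.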

[2] = system: MARIMO
Method in brief: as §1

[3] = system: MOLM14
Method in brief: as §1

[4] = system: OCI-AML2
Method in brief: as §1

Row | SMILES | cell viability ([1]; SRSF2 genotype: SRSF2 P95H/wt) | cell viability ([1]; SRSF2 genotype: SRSF2 wt/wt) [%] | cell viability ([2]; SRSF2 genotype: SRSF2 P95H/wt) [%] | cell viability ([2]; SRSF2 genotype: SRSF2 wt/wt) [%] | cell viability ([3]; SRSF2 genotype: SRSF2 P95H/wt) [%] | cell viability ([3]; SRSF2 genotype: SRSF2 wt/wt) [%] | cell viability ([4]; SRSF2 genotype: P95H/wt) [%] | cell viability ([4]; SRSF2 genotype: wt/wt) [%]
1 | O=C1CCC[C@@H]2[C@H]3CCCN4CCC[C@H](CN12)[C@@H]34 [Sophoridine] | 104% and 100% | 105 | 108 | 113 | 103 | 108 | 100 | 101
2 | C[C@]12CC[C@H](O)C[C@@H]1CC[C@@H]1[C@@H]2CC[C@]2(C)C(=O)CC[C@@H]12 | 94.7% and 104% | 104 | 98.9 | 108 | 98.5 | 107 | 106 | 97.3
3 | CN(C)C(=O)Oc1ccc[n+](C)c1 [Pyridostigmine Bromide (Mestinon)] | 93.7% and 96.7% | 95.9 | 93.5 | 98.7 | 96.6 | 94.3 | 93.2 | 97
4 | Cc1cccc([C@H](C)c2c[nH]cn2)c1C [Dexmedetomidine HCl (Precedex)] | 99.1% and 101% | 91 | 102 | 100 | 102 | 104 | 107 | 110
5 | COc1cc(C(=O)O)cc(OC)c1OC [Gallic acid trimethyl ether] | 106% and 110% | 101 | 102 | 106 | 105 | 106 | 99.2 | 109
6 | C[C@H]1CC[C@]2(NC1)O[C@H]1C[C@H]3[C@@H]4CC[C@H]5C[C@@H](O)CC[C@]5(C)[C@H]4CC[C@]3(C)[C@H]1[C@@H]2C [Tomatidine] | 92.3% and 92% | 90.7 | 86.8 | 94.8 | 90.7 | 93.3 | 96.5 | 93.5
7 | Cc1cccc(Cc2c[nH]cn2)c1C [Detomidine HCl] | 96.3% and 104% | 96.5 | 103 | 95.3 | 105 | 106 | 110 | 93.1
8 | COC(=O)c1ccccc1C(=O)OC [Dimethyl phthalate] | 86.9% and 85.8% | 84 | 85.6 | 93.4 | 87.5 | 85.8 | 89.5 | 80.7
9 | COc1ccc2c(c1OC)CN1CCc3cc4c(cc3C1C2)OCO4 (configuration not stated) [Tetrahydroberberine] | 86.9% and 87% | 81.9 | 69.8 | 85 | 81.2 | 86.6 | 73 | 72.8
10 | COC1CC(OC2CCC3(C)C(CCC45OC46CCC(C(C)=O)C6(C)C(OC(C)=O)C(OC(=O)c4ccccc4)C35)C2)OC(C)C1OC1OC(C)C(O)C(OC)C1O (configuration not stated) [Tenacissoside I] | 92.5% and 93.1% | 93.8 | 88.2 | 100 | 91.9 | 92.5 | 95 | 106
11 | CCN1CC2(OC(=O)c3ccccc3NC(C)=O)CCC(OC)C34C1C(CC23)C1(O)CC(OC)C2CC4C1(O)C2OC (configuration not stated) [Lappaconitine] | 99.3% and 109% | 100 | 108 | 103 | 103 | 105 | 111 | 91.9
12 | O=C(NCC1CCOCC1)c1cnc(Nc2ccc(Cl)cc2Cl)nc1C(F)(F)F | 95% and 97.7% | 98 | 93.5 | 104 | 103 | 104 | 98.5 | 102
13 | Cc1c(Cl)c(OCC(=O)N2CCN(C)CC2)nc2sc(C(=O)NC3CC3)c(N)c12 | 80.2% and 60.3% | 66 | 40.5 | 30.8 | 81.9 | 51 | 27.8 | 33.5
14 | Cn1c(CCCC(=O)O)nc2cc(N(CCCl)CCCl)ccc21 [Bendamustine HCL] | 97.2% and 96.8% | 96.3 | 94.5 | 104 | 86.3 | 97.8 | 66.5 | 83
15 | COc1ccc(C=O)cc1O [Isovanillin] | 105% and 103% | 103 | 108 | 108 | 106 | 101 | 104 | 98.2
16 | N#CC(C#N)=Cc1ccc(O)c(O)c1 [AG 18 (Tyrphostin 23)] | 86.3% and 84.4% | 80.7 | 78.4 | 79.8 | 81.5 | 86.5 | 78.8 | 82
17 | COc1cc(C)[nH]c(=O)c1CNC(=O)c1c(C)n([C@H](C)C2CCOCC2)c2ccccc12 | 111% and 102% | 94.9 | 106 | 118 | 103 | 101 | 106 | 104
18 | CN(C)[C@@H]1C(=O)C(C(N)=O)=C(O)[C@@]2(O)C(=O)C3=C(O)c4c(O)cccc4[C@@](C)(O)[C@H]3[C@H](O)[C@@H]12 [Oxytetracycline (Terramycin)] | 86.7% and 82.8% | 85.9 | 90.8 | 87.4 | 87.5 | 88.3 | 84.5 | 90
19 | CCC1(c2ccc(N)cc2)CCC(=O)NC1=O (configuration not stated) [Aminoglutethimide (Cytadren)] | 98.1% and 103% | 110 | 96.7 | 101 | 99.8 | 103 | 107 | 108
20 | CCN1C[C@]2(COC)CC[C@H](OC)[C@]34C1[C@H]([C@H](OC)[C@H]23)[C@@]1(OC(C)=O)C[C@H](OC)[C@@]2(O)C[C@@H]4[C@@H]1[C@H]2OC(=O)c1ccc(OC)cc1 [Crassicauline A] | 93.2% and 89.8% | 87.5 | 84.4 | 93.3 | 91.8 | 90.6 | 87.7 | 100
21 | ClC(Cl)=C(c1ccc(Cl)cc1)c1ccc(Cl)cc1 | 103% and 96.8% | 106 | 89.6 | 99.1 | 96.8 | 105 | 100 | 108
22 | C[C@H]1CCCC(=O)CCC/C=C/c2cc(O)cc(O)c2C(=O)O1 [Zearalenone] | 101% and 93.8% | 99.5 | 82.7 | 88.8 | 79.2 | 99 | 88.7 | 97.7
23 | C=CC(=C)C [Isoprene] | 102% and 103% | 105 | 103 | 106 | 95.6 | 108 | 103 | 109
24 | COc1cc(C)[nH]c(=O)c1CNC(=O)c1c(C)n([C@H](C)C2CCN(CC(F)(F)F)CC2)c2ccccc12 | 103% and 99% | 110 | 103 | 110 | 97.2 | 95.3 | 103 | 109
